Drawing on PubChem BioAssay (NCI), this text covers growth for eight compounds.

This is part of a sample that, as a whole, favours compounds with a hit. Of some 83,000 tested, about 20% had one in any assay.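 Percent growth is the endpoint: 0 to 100 indicates growth inhibition (40 means 60% inhibition), 0 means no net growth, and negative values indicate cell death.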 A number with no mark means an inactive call. Activity calls are given as the source filed them. Rule for the calls: active = growth percent below 10; inactive = the rest.

Test systems include NCI-H23 lung; NCI-H226 lung; NCI-H322M lung; HOP-62 NSCLC; NCI-H460 lung; 786-0 renal; DU-145 prostate; MDA-MB-231 breast; SF-268 CNS; SNB-19 CNS; UACC-62 melanoma; SK-MEL-28 melanoma; SN12C renal; UO-31 renal; OVCAR-5 ovarian; OVCAR-3 ovarian; NCI/ADR-RES ovarian; MDA-MB-435 melanoma; MCF7 breast; KM12 colon.
Holding throughout (test): NCI-60 one-dose screen, 48 h (100 = growth as untreated, 0 = no growth, -100 = all killed)
Settings in all cases: 10 µM unless noted

As for `NC(Cc1ccc(O)cc1)C(=O)N/N=C/c1ccc(N(CCCl)CCCl)cc1` (stereo not given), the growth in the experiment on NCI-H23 lung was 69.6%; in the experiment on NCI-H226 lung it was 46.8%; with NCI-H322M lung, 102%; in the experiment with HOP-62 NSCLC, 95.4%; in the experiment with NCI-H460 lung, 27.1%; in the experiment with 786-0 renal it was 43%. Further, the growth is 69.2% in the experiment with DU-145 prostate; 73.7% in the experiment on MDA-MB-231 breast; 55.9% in the experiment with SF-268 CNS; 92.5% in the experiment with SNB-19 CNS; 31.4% in the experiment with UACC-62 melanoma; 108% with SK-MEL-28 melanoma. The growth is 46.4% in the experiment on SN12C renal; 52.2% in the experiment with UO-31 renal; 115% in the experiment on OVCAR-5 ovarian; 101% in the experiment with OVCAR-3 ovarian; 78.4% in the experiment with NCI/ADR-RES ovarian; 84.7% in the experiment with MDA-MB-435 melanoma. Besides, the figures for the growth in the experiment on MCF7 breast and in the experiment with KM12 colon were 54.5% and 75%, respectively.

Consider `ClCCN(CCCl)c1ccc(C=NCCc2c[nH]c3ccccc23)cc1`, for which the growth in the experiment on NCI-H23 lung is 71.7%; in the experiment on NCI-H226 lung, -10.5% (active); in the experiment with NCI-H322M lung, 111%; with HOP-62 NSCLC, 73.1%; in the experiment on NCI-H460 lung, 22.6%; in the experiment on 786-0 renal, 63.4%. For the same compound, the growth is 56.2% in the experiment on DU-145 prostate; 98.8% in the experiment with MDA-MB-231 breast; 72.2% in the experiment with SF-268 CNS; 89.8% in the experiment with SNB-19 CNS; 56.9% in the experiment with UACC-62 melanoma; 108% in the experiment with SK-MEL-28 melanoma. The growth was 62.7% in the experiment with SN12C renal; 60.6% in the experiment with UO-31 renal; 94.5% with OVCAR-5 ovarian; 93.3% with OVCAR-3 ovarian; 76.2% with NCI/ADR-RES ovarian; 110% in the experiment with MDA-MB-435 melanoma. In addition, the growth in the experiment on MCF7 breast was 56%; with KM12 colon it was 101%.

For the compound `O=C1C=CC(=O)C2C1C1(Cl)C(Cl)=C(Cl)C2(Cl)C1(Cl)Cl` (stereo not given), the growth in the experiment on NCI-H23 lung is 58%; in the experiment with NCI-H226 lung, 56.9%; in the experiment with NCI-H322M lung, 77.2%; in the experiment with HOP-62 NSCLC, 63.5%; with NCI-H460 lung it was 57.5%; in the experiment with 786-0 renal, 73.9%. Further, the growth is 70.1% with DU-145 prostate; 44.8% with MDA-MB-231 breast; 47.6% in the experiment on SF-268 CNS; 73.8% with SNB-19 CNS; 46.1% with UACC-62 melanoma; 67.7% in the experiment with SK-MEL-28 melanoma. Also, the growth in the experiment with SN12C renal was 67.3%; with UO-31 renal, 44.9%; with OVCAR-5 ovarian, 78.3%; in the experiment with OVCAR-3 ovarian it was 44.3%; in the experiment with NCI/ADR-RES ovarian it was 47.3%; in the experiment with MDA-MB-435 melanoma, 3.15% (active). For the same compound, the growth is 47% in the experiment on MCF7 breast and 38.9% in the experiment with KM12 colon.

For `Nc1c(Br)cc2c3c(cccc13)-c1ccccc1-2`, the growth in the experiment on NCI-H23 lung is 61.7%; in the experiment with NCI-H226 lung, 89.3%; with NCI-H322M lung, 91.2%; with HOP-62 NSCLC, 82.9%; in the experiment with NCI-H460 lung it was 88.4%; in the experiment on 786-0 renal it was 94.9%. Also, the growth in the experiment on DU-145 prostate was 70%; with MDA-MB-231 breast, 48.7%; in the experiment on SF-268 CNS, 87.7%; in the experiment on SNB-19 CNS, 92.9%; in the experiment on UACC-62 melanoma it was 81.2%; with SK-MEL-28 melanoma, 99.7%. Further, the growth with SN12C renal was 90.4%; in the experiment on UO-31 renal, 42.4%; in the experiment with OVCAR-5 ovarian, 76.8%; in the experiment with OVCAR-3 ovarian, 64.4%; in the experiment with NCI/ADR-RES ovarian, 83.4%; in the experiment with MDA-MB-435 melanoma it was 78.8%. Besides, the growth in the experiment with MCF7 breast is 38.7%; with KM12 colon, 57.4%.

Take `[N-]=[N+]=NC(C(=O)O)c1ccccc1` (stereo not given): the growth in the experiment with NCI-H23 lung was 99.2%; in the experiment on NCI-H226 lung, 125%; with NCI-H322M lung, 101%; in the experiment on HOP-62 NSCLC, 101%; in the experiment on NCI-H460 lung, 115%; in the experiment on 786-0 renal, 103%. Moreover, the growth was 116% in the experiment with DU-145 prostate; 110% in the experiment on MDA-MB-231 breast; 118% with SF-268 CNS; 100% in the experiment with SNB-19 CNS; 117% in the experiment on UACC-62 melanoma; 105% in the experiment on SK-MEL-28 melanoma. For the same compound, the growth is 119% in the experiment on SN12C renal; 88.9% in the experiment on UO-31 renal; 102% in the experiment on OVCAR-5 ovarian; 118% in the experiment on OVCAR-3 ovarian; 107% with NCI/ADR-RES ovarian; 99.9% in the experiment with MDA-MB-435 melanoma. For the same compound, the results for the growth in the experiment on MCF7 breast and in the experiment with KM12 colon were 88.2% and 111%, respectively.

Take `COc1ccc(C2=NN(c3ccccc3)C(c3sc(N(CCCl)CCCl)nc3Cl)C2)cc1` (stereo not given): the growth in the experiment with NCI-H23 lung was 76.7%; in the experiment on NCI-H226 lung, 76.2%; in the experiment with NCI-H322M lung, 92.7%; in the experiment on HOP-62 NSCLC it was 80.1%; in the experiment on NCI-H460 lung, 99%; in the experiment on 786-0 renal, 103%. Further, the growth in the experiment with DU-145 prostate is 106%; in the experiment with MDA-MB-231 breast, 68.4%; in the experiment with SF-268 CNS, 86.8%; with SNB-19 CNS it was 93.5%; in the experiment with UACC-62 melanoma, 65.1%; with SK-MEL-28 melanoma, 97.9%. For the same compound, the growth is 90.5% with SN12C renal; 78.6% with UO-31 renal; 90.1% in the experiment on OVCAR-5 ovarian; 93.3% in the experiment with OVCAR-3 ovarian; 95.7% with NCI/ADR-RES ovarian; 90.5% with MDA-MB-435 melanoma. Besides, the growth is 87.3% with MCF7 breast and 81.4% in the experiment on KM12 colon.

Regarding `CC(CC(C#N)(c1ccccc1)c1ccccc1)N1CCOCC1` (stereo not given), the growth was 106% in the experiment on NCI-H23 lung; 112% in the experiment on NCI-H226 lung; 107% in the experiment with NCI-H322M lung; 97.6% in the experiment with HOP-62 NSCLC; 112% with NCI-H460 lung; 112% with 786-0 renal. In addition, the growth was 105% with DU-145 prostate; 94.4% in the experiment with MDA-MB-231 breast; 101% in the experiment on SF-268 CNS; 92.2% with SNB-19 CNS; 80.4% with UACC-62 melanoma; 123% with SK-MEL-28 melanoma. Also, the growth in the experiment on SN12C renal is 93.5%; in the experiment on UO-31 renal, 74.6%; in the experiment with OVCAR-5 ovarian it was 89.5%; in the experiment on OVCAR-3 ovarian, 105%; in the experiment on NCI/ADR-RES ovarian it was 106%; with MDA-MB-435 melanoma, 118%. For the same compound, the growth in the experiment with MCF7 breast was 122%; in the experiment with KM12 colon, 104%.

Turning to `ClCCN(CCCl)c1ccc(/C=C\c2ccnc3ccccc23)cc1`, the growth in the experiment with NCI-H23 lung is 61.6%; in the experiment with NCI-H226 lung, 69.1%; with NCI-H322M lung it was 92.3%; in the experiment on HOP-62 NSCLC, 120%; with NCI-H460 lung, 56.3%; in the experiment on 786-0 renal, 84.2%. The growth was 90.6% in the experiment with DU-145 prostate; 92.2% with MDA-MB-231 breast; 94.9% with SF-268 CNS; 88.8% with SNB-19 CNS; 59.2% in the experiment on UACC-62 melanoma; 98.1% in the experiment on SK-MEL-28 melanoma. The growth was 75.7% in the experiment on SN12C renal; 70.8% with UO-31 renal; 119% with OVCAR-5 ovarian; 84% in the experiment on OVCAR-3 ovarian; 80.4% with NCI/ADR-RES ovarian; 76% with MDA-MB-435 melanoma. The growth in the experiment with MCF7 breast was 61.5%; in the experiment with KM12 colon, 83.1%.
